{"source": "the supplement of paper PMC12350171", "note": "Structures can show the parent of a compound that is named as a salt. Values without a mark were called inactive.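 The calls were made as follows: active = AUC significantly below DMSO controls by Student t-fit with adjusted P under 0.01; inactive = not significantly reduced.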"}
{"test_system": "Haemophilus parainfluenzae", "assay": "growth AUC normalised to DMSO control (fraction of control); higher = less growth inhibition, active = hit call of the paper", "settings": "20 µM", "in_short": "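Hemin and NAD were added to the medium for Haemophilus parainfluenzae. All pathogens, after two anaerobic passages, were inoculated at a starting OD578 of 0.01 into pre-reduced mGAM plates with 20 μM compound and 1% DMSO under breathable seals, and OD578 was read hourly for 24 h in three biological replicates. AUC of each growth curve was obtained with the trapezoidal rule up to the exponential-to-stationary transition and normalised to DMSO controls from the same plate.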"}
{"smiles": "CCCCC1C(=O)N(c2ccccc2)N(c2ccc(O)cc2)C1=O", "note": "(centres undefined) [Oxyphenbutazone]", "growth AUC normalised to DMSO control": 1.08}
{"smiles": "Nc1ncnc2c1ncn2C1OC(COP(=O)(O)O)C(O)C1O", "note": "(centres undefined) [Adenosine 5'-monophosphate monohydrate]", "growth AUC normalised to DMSO control": 0.982}
{"smiles": "CO[C@@]1(NC(=O)C(C(=O)O)c2ccc(O)cc2)C(=O)N2C(C(=O)O)=C(CSc3nnnn3C)CO[C@@H]21", "note": "(some centres undefined) [Moxalactam disodium salt]", "growth AUC normalised to DMSO control": "0.076 (active)"}
{"smiles": "NC(N)=Nc1nc(CSCC/C(N)=N/S(N)(=O)=O)cs1", "note": "[Famotidine]", "growth AUC normalised to DMSO control": 0.975}
{"smiles": "CC(=O)Nc1c(I)c(C(=O)N[C@H]2C(O)O[C@H](CO)[C@@H](O)[C@@H]2O)c(I)c(N(C)C(C)=O)c1I", "note": "(some centres undefined) [Metrizamide]", "growth AUC normalised to DMSO control": 0.984}
{"smiles": "CCn1cc(C(=O)O)c(=O)c2cnc(N3CCCC3)nc21", "note": "[Piromidic acid]", "growth AUC normalised to DMSO control": 1.03}
{"smiles": "COc1ccc2[nH]c([S+]([O-])Cc3ncc(C)c(OC)c3C)nc2c1", "note": "(centres undefined) [Omeprazole]", "growth AUC normalised to DMSO control": 0.919}
{"smiles": "O=C(NCCN1CCOCC1)c1ccc(Cl)cc1", "note": "[Moclobemide]", "growth AUC normalised to DMSO control": 0.971}
{"smiles": "CO[C@H]1/C=C/O[C@@]2(C)Oc3c(C)c(O)c4c(O)c(c5c(nc6cc(C)ccn65)c4c3C2=O)NC(=O)/C(C)=C\\C=C\\[C@H](C)[C@H](O)[C@@H](C)[C@@H](O)[C@@H](C)[C@H](OC(C)=O)[C@@H]1C", "note": "[Rifaximin]", "growth AUC normalised to DMSO control": "0.026 (active)"}
{"smiles": "CC(C)(C)NC[C@H](O)COc1cccc2c1CCCC2=O", "note": "[(-) Levobunolol hydrochloride]", "growth AUC normalised to DMSO control": 0.989}
{"smiles": "C[n+]1ccccc1/C=N/O", "note": "[Pralidoxime chloride]", "growth AUC normalised to DMSO control": 0.915}
{"smiles": "CNCCc1ccccn1", "note": "[Betahistine mesylate]", "growth AUC normalised to DMSO control": 0.962}
{"smiles": "CC(Oc1c(Cl)cccc1Cl)C1=NCCN1", "note": "(centres undefined) [Lofexidine]", "growth AUC normalised to DMSO control": 0.993}
{"smiles": "NCCCCCC(=O)O", "note": "[Aminocaproic acid]", "growth AUC normalised to DMSO control": 1.1}
{"smiles": "CCn1cc(C(=O)O)c(=O)c2cc(F)c(N3CCNCC3)cc21", "note": "[Norfloxacin]", "growth AUC normalised to DMSO control": "0.0519 (active)"}
{"smiles": "CC(C)(CO)[C@@H](O)C(=O)NCCCO", "note": "[(D)-Panthenol]", "growth AUC normalised to DMSO control": 0.991}
{"smiles": "CCN1CCC[C@H]1CNC(=O)c1c(O)c(Cl)cc(Cl)c1OC", "note": "[Raclopride]", "growth AUC normalised to DMSO control": 0.944}
{"smiles": "CC[N+](C)(C)Cc1ccccc1Br", "note": "[Bretylium tosylate]", "growth AUC normalised to DMSO control": 1.02}
{"smiles": "CCCN(CCC)CCc1cccc2c1CC(=O)N2", "note": "[Ropinirole hydrochloride]", "growth AUC normalised to DMSO control": 1}
{"smiles": "C[C@@H]1C[C@H]2[C@@H]3CCC4=CC(=O)C=C[C@]4(C)[C@@]3(Cl)[C@@H](O)C[C@]2(C)[C@@]1(OC(=O)c1ccco1)C(=O)CCl", "note": "[Mometasone furoate]", "growth AUC normalised to DMSO control": 1.05}
{"smiles": "CN(C)CCCO[C@@H]1[C@H]2OC(C)(C)O[C@H]2O[C@@H]1[C@H](O)CO", "note": "[Amiprilose hydrochloride]", "growth AUC normalised to DMSO control": 0.963}
{"smiles": "OC(CCN1CCCCC1)(c1ccccc1)c1ccccc1", "note": "[Pridinol methanesulfonate salt]", "growth AUC normalised to DMSO control": 0.999}
{"smiles": "Clc1ccc2nsnc2c1NC1=NCCN1", "note": "[Tizanidine hydrochloride]", "growth AUC normalised to DMSO control": 0.965}
{"smiles": "N[C@H]1CONC1=O", "note": "[(S,-) Cycloserine]", "growth AUC normalised to DMSO control": 0.989}
{"smiles": "CCCCOc1cc(C(=O)NCCN(CC)CC)c2ccccc2n1", "note": "[Dibucaine]", "growth AUC normalised to DMSO control": 0.849}
{"smiles": "NC(=O)OCC(O)COc1ccc(Cl)cc1", "note": "(centres undefined) [Chlorphensin carbamate]", "growth AUC normalised to DMSO control": 1.01}
{"smiles": "CCCc1nc(C)c2c(=O)nc(-c3cc(S(=O)(=O)N4CCN(CC)CC4)ccc3OCC)[nH]n12", "note": "[Vardenafil]", "growth AUC normalised to DMSO control": 1.03}
{"smiles": "CCOC(=O)[C@@](C)(N)Cc1ccc(O)c(O)c1", "note": "[Methyldopate hydrochloride]", "growth AUC normalised to DMSO control": 0.995}
{"smiles": "c1coc(CNc2ncnc3[nH]cnc23)c1", "note": "[Kinetin]", "growth AUC normalised to DMSO control": 1.01}
{"smiles": "CC(C)Cn1cnc2c(N)nc3ccccc3c21", "note": "[Imiquimod]", "growth AUC normalised to DMSO control": 1.08}
{"smiles": "CCC[C@@H]1C[C@@H](C(=O)N[C@@H]([C@H]2O[C@H](SC)[C@H](O)[C@@H](O)[C@H]2O)[C@@H](C)O)N(C)C1", "note": "[Lincomycin hydrochloride]", "growth AUC normalised to DMSO control": "0.828 (active)"}
{"smiles": "CC1=C(CC(=O)O)c2cc(F)ccc2/C1=C\\c1ccc([S+](C)[O-])cc1", "note": "(centres undefined) [Sulindac]", "growth AUC normalised to DMSO control": 0.942}
{"smiles": "COc1cc(N)c(Cl)cc1C(=O)NC1CCN(CCCOc2ccc(F)cc2)CC1OC", "note": "(centres undefined) [Cisapride]", "growth AUC normalised to DMSO control": 1.03}
{"smiles": "CC1(C)O[C@@H]2C[C@H]3[C@@H]4C[C@H](F)C5=CC(=O)C=C[C@]5(C)[C@H]4[C@@H](O)C[C@]3(C)[C@]2(C(=O)CO)O1", "note": "[Flunisolide]", "growth AUC normalised to DMSO control": 0.945}
{"smiles": "NCc1ccc(S(N)(=O)=O)cc1", "note": "[Mafenide hydrochloride]", "growth AUC normalised to DMSO control": 1}
{"smiles": "CC(=O)N(CC(O)CO)c1c(I)c(C(=O)NCC(O)CO)c(I)c(C(=O)NCC(O)CO)c1I", "note": "(centres undefined) [Iohexol]", "growth AUC normalised to DMSO control": 0.981}
{"smiles": "CC1(C)O[C@@H]2C[C@H]3[C@@H]4C[C@H](F)C5=CC(=O)CC[C@]5(C)[C@H]4[C@@H](O)C[C@]3(C)[C@]2(C(=O)CO)O1", "note": "[Flurandrenolide]", "growth AUC normalised to DMSO control": 1.03}
{"smiles": "Cc1c(-c2ccccc2)oc2c(C(=O)OCCN3CCCCC3)cccc2c1=O", "note": "[Flavoxate hydrochloride]", "growth AUC normalised to DMSO control": 1.2}
{"smiles": "NC(=O)c1cnccn1", "note": "[Pyrazinamide]", "growth AUC normalised to DMSO control": 0.979}
